Results: the supplement of paper PMC11417369
± gives the standard deviation of the averaged measurements. Whole data set: some 25,000 sequences, median “ln(normalized median fluorescence intensity)” near 8.9, cut for the highest 2% near 10. This is one part of a sample in which the highest values are shown more often than they occur.

What follows are sequences tested on PfAP2-LT AP2 domain (GST-tagged) (assay: gcPBM binding intensity (ln(normalized median fluorescence intensity)); higher = stronger DNA binding).
Summary of the method: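 The binding buffer was 1× PBS containing 1% milk, 0.2 mg/ml BSA, 0.5% salmon testes DNA and 0.03% Triton X-100. In it, GST-tagged P. falciparum DNA-binding domains expressed in E. coli were applied for 1 h to an Agilent 4 × 180k array of primer-extended double-stranded 36-bp intergenic genomic probes plus negative controls. Binding intensity, read with Alexa488 anti-GST antibody and a 488 nm scan, is the highest Masliner-normalised natural-log median intensity across replicate spots of either probe orientation.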

Sequence	gcPBM binding intensity (ln)
ATAAAAAAAAGAAAAACACACACATATATATATATA [CACACA_site8243]	9.77 ± 0.27
GTTTTGTACATATTCTCACACATATAAAAATACCCA [CACACA_site4446]	8.77 ± 0.42
TATAAAAAAATATATATATATATATATATATAAATA [TGCATGCA_negctrl_site22]	9.09 ± 0.37
ACATAATTAACAAATACACACACACCCACCCACAAA [CACACA_site8069]	10.3 ± 0.13
AAGCAAACATATTAATGTACACACACCCACACACAA [XGTACX_site5806]	9.95 ± 0.46
AAGAACAGAACGTACACACACATATATATATATATA [CACACA_site3457]	10.2 ± 0.28
TACACAAGCAGACACACACACATATAGATTTATATA [CACACA_site6715]	9.65 ± 0.35
ATATTCTGATTTTAGATGCACTTCGTTAACAAAATA [GTGCAC_site9958]	8.49 ± 0.35
GTAAAAAAATAGCACACACACAAAAACACGCACAAA [CACACA_site6723]	10.1 ± 0.23
TATTCCCCCCAACACACACACACACCGACATACCAC [CACACA_site8723]	10.8 ± 0.26
ATAATTAACAAATACACACACACACCCCCACAAAAA [CACACA_site518]	10.5 ± 0.26
AAAAAAAACGGACACACACACATACAAAATATATAT [CACACA_site4910]	9.99 ± 0.28
AAAAAAAGATTATACACACACATATATAAACATACA [CACACA_site4553]	9.54 ± 0.3
TAAATAAATAAAAAAACACACATATAAATATAAATA [CACACA_site7815]	8.9 ± 0.52
AAAAAAAAAACATACACACACATATATATATATATG [CACACA_site1586]	9.46 ± 0.3
TAAATTAAAAAAAATACACACACACCGACACATATA [CACACA_site9084]	9.84 ± 0.26
TATTGCCCTTGACACACACACATATAAATAAATATA [CACACA_site7220]	9.34 ± 0.44
ATCAAGCACCAACACACACACACACCCCCACCCACA [CACACA_site370]	10.6 ± 0.11
AAAAACAACACAGATAAATTAACACACACACACATA [XGTACX_negctrl_site588]	10.1 ± 0.12
AAAAGGAAAAATATCACACATATATATATATATATA [CACACA_site5586]	9.76 ± 0.45
TATACACATATATAAACACACAAAAAAAAAAAAAAA [CACACA_site7041]	8.88 ± 0.49
CCATAAAAAGGATACACACACACACCGACATATATA [CACACA_site4653]	10.2 ± 0.23

Sequence	gcPBM binding intensity (ln)
TTCAACGTTTTGGAATGTACAGAAAGGTATCCATCA [XGTACX_site179]	8.62 ± 0.42
ATTATGCACCAACACACACACACACCCCTAAAAAAT [CACACA_site2568]	10.04 ± 0.057
CACAGACACGGACACACACACACACCCAGACACATA [CACACA_site4357]	10.1 ± 0.43
ATGGACATTTTATAAATCACAATGGATATTTTATAA [CACACA_negctrl_site1830]	8.41 ± 0.42
AAAAAAAAGAATTATTGTACAAAAGAACAATAAATA [XGTACX_site1368]	8.73 ± 0.57
ATAGACAGCGCACAAACACACAAACACCCACCCACA [CACACA_site8043]	9.99 ± 0.31
ATAATTAGGGTGTATTTCATTTCATTTCATTTTATT [CACACA_negctrl_site1418]	9.04 ± 0.4
TATAAATAAAGACACACACACATATAAATAAATATA [CACACA_site7155]	9.68 ± 0.26
ATATATTTCAAAGGGGTGCAGGCATATTTAAGCAAA	8.69 ± 0.49
AGAAGCATACATCAAGCACACACACCCACACCCACA [CACACA_site8014]	10 ± 0.37
ATATAAGTTTTTTCTCAAAAAGTATAACGAGCATGA [CACACA_negctrl_site1375]	8.6 ± 0.4
CTGAGGAAGCTAATTACACACATGCATATTTTTTTT [CACACA_site2177]	9.08 ± 0.28
TATTAATATGGTAATACACACTAATATACTTTTGTT [CACACA_site6860]	8.89 ± 0.5
AAATAAAAAAAATAAAAGCAATCATAATAAAAATCT [CACACA_negctrl_site161]	8.79 ± 0.46
GAATAAAAATTTTAATGTACATATTTTTTATTTATA [XGTACX_site8935]	8.41 ± 0.49
TAACCATACATACATACACACACACCCACATATATA [CACACA_site8951]	9.95 ± 0.13
ATAAAATACATATAAACACACATATAAACCGACATA [CACACA_site2477]	9.28 ± 0.38
CGCATACACCAACACACACACACATATATATATATA [CACACA_site635]	9.96 ± 0.48
ACACACAATACAAAAGTGCATATAATAATTAATCAT	9.34 ± 0.46
AAAAGATAATTATGCACACACACACCCAGACACAAC [CACACA_site5428]	10.34 ± 0.021
TATACATATACATATACACACACACCCATAAATAAA [CACACA_site8372]	9.8 ± 0.22
GATATAAACGTATATGTACATATATATATATATATA [GTGCAC_negctrl_site186]	10.1 ± 0.38

Sequence	gcPBM binding intensity (ln)
AGTATACATATATATACACACATATATATATATATA [CACACA_site300]	9.83 ± 0.34
ATATATATAAAACACACACACAAAAAAAATAAAGAC [CACACA_site117]	10.1 ± 0.28
ATTTTTTATGGACAAAAGACCTCTGATGTAAATATA [CACACA_negctrl_site1081]	8.38 ± 0.4
GATATGTACTAATACACACACATATATATATATATA [CACACA_site1022]	10.2 ± 0.23
TATTAAAGATACTCGGTATAAATAAATTTTAATGTG [XGTACX_negctrl_site239]	8.54 ± 0.52
ATGCAAACTAAAAGACGTACAGAAAAGTATCATACT [XGTACX_site8766]	9.02 ± 0.42
GTTTGGTGGTGTTTTGGTACGTACGGGGGGGTATGT [XGTACX_site1983]	10.9 ± 0.18
TGTAATAAAATAATTAGTACACATATATGTATATTT [XGTACX_site5896]	8.72 ± 0.33
CAAAAAAACAAACACACACACACACCGATATATATA [CACACA_site9218]	10.1 ± 0.23
ATTTATATATATGTATGTACGTATGTGTGTATATGT [XGTACX_site7587]	9.36 ± 0.35
CAATTAAACAATTAAACATGCAAAATGATATAATAA [TGCATGCA_site240]	8.87 ± 0.49
TAATTTTTCCAACTTTGTACAGATATATTAATAAAA [XGTACX_site7856]	8.13 ± 0.35
GTATATATATATATATATATATATATATATATATAT [CACACA_negctrl_site609]	9.63 ± 0.042
GCCTTCCTTCTAAATGCACACGGAAAGTATAAATGT [CACACA_site8797]	9.04 ± 0.31
TTAGAAACATTGAAAGCATGCAATATTACTTTATAC [TGCATGCA_site522]	8.82 ± 0.28
ATATTAGTCGAATGATGTACACACATACAAAACATT [XGTACX_site8613]	9.28 ± 0.45
ATAAAAAAAGGACACACACACATATATATATATATA [CACACA_site5662]	10.46 ± 0.05
CTAAAATACGAACACACACACACATATAAATAAATA [CACACA_site7872]	10.2 ± 0.33
TAATAATAGTCTAATACATGCATCGATAACGGAACT [TGCATGCA_site98]	8.82 ± 0.32
AGTGAATATTACGAAACACACAAAAAAATACATTTC [CACACA_site511]	9.09 ± 0.38
AACATATTAATGTACACACACCCACGCACAAACAAA [CACACA_site7320]	9.765 ± 0.092
